Consider 32 compounds from PubChem BioAssay (NCATS).

Results filed as inconclusive are left out. A number with no mark means an inactive call. The source made the active and inactive calls. Calls follow the shape of the dose curve; as a rule, active = well fitted curve in the direction sought with a large enough effect; inconclusive = small, poorly fitted or top-dose-only effect, or another doubt; inactive = no such curve, though single readings can be large; an effect the other way counts as inactive or inconclusive.

Assay [1] deals with Cytochrome P450 3A7 (Homo sapiens) (UniProt P24462). Put plainly: Cytochrome P450 family 3 subfamily A member 7 (CYP3A7) small molecule antagonists: luciferase biochemical qHTS assay (AID 1963596). Also: % is scaled to controls: 0 for no effect and ±100 for the full control effect; nearly all actives have a fitted effect of over 40% in size. An outline of the steps:
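In this luminescent screen, enzyme and proluciferin substrate meet test compound for 10 min before NADPH regeneration solution drives a 1 h room-temperature reaction; detection reagent halts turnover and luminescence is read 20 min later.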
On the technique in general: qHTS replaces the single test concentration by a dilution series.

The nature of assay [2]: Viability qHTS for spleen associated tyrosine kinase inhibitor (SYKi) naive MV4-11 cells (AID 1963823). Also: nearly all actives have a fitted effect of over 40% in size. Also: potency is read from the fitted curve at half-maximal effect. An outline of the steps:
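SYK inhibitor-naive MV4-11 cells, 500 per well, exposed to compounds for 72 hr at 37 C, 5% CO2. Viability read as CellTiter-Glo luminescence after 10 min at room temperature.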

A short description of assay [3]: Viability qHTS for spleen associated tyrosine kinase inhibitor (SYKi) drug resistant MV4-11 cells (AID 1963824). Also: nearly all actives have a fitted effect of over 35% in size. Also: potency is read from the fitted curve at half-maximal effect. An outline of the steps:
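SYK-inhibitor-resistant MV4-11 AML cells were seeded at 500 per well onto compound and cultured 72 hours (37 °C, 5% CO2). CellTiter-Glo was then added, and after 10 min at room temperature, luminescence gave viability.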

Assay [4] is described as follows: Cellular viability qHTS for adrenocortical cancer (ACC) cell line SW-13 (AID 1963989). Also: nearly all actives have a fitted effect of over 65% in size. Also: potency is read from the fitted curve at half-maximal effect.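 As to activity (max response): cells grown in serum-free medium with ITS supplement; % is scaled to controls: 0 for no effect and ±100 for the full control effect.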 The settings on record: SW-13 ACC cells viability, CellTiter-Glo, 48 h; activity (max response): active compounds read low. In outline:
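IC50 and maximal-response values come from four-parameter logistic fits of titration data. SW-13 cells in serum-free medium received compounds (up to 46 uM final) for 48 h before CellTiter-Glo luminescence.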

Assay [5] is described as follows: Cellular viability qHTS for adrenocortical cancer (ACC) cell line NCI-H295R (AID 1963990). Also: nearly all actives have a fitted effect of over 60% in size. Also: potency is read from the fitted curve at half-maximal effect. An outline of the steps:
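Adrenocortical carcinoma cells, suspended at 300 000 cells/mL in serum-free DMEM plus ITS, rested overnight before pin transfer of compound. After two days' incubation, ATP-dependent luminescence was recorded and curve-fitted.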

Sequence of Cytochrome P450 3A7 (Homo sapiens) (P24462 whole entry, looked up): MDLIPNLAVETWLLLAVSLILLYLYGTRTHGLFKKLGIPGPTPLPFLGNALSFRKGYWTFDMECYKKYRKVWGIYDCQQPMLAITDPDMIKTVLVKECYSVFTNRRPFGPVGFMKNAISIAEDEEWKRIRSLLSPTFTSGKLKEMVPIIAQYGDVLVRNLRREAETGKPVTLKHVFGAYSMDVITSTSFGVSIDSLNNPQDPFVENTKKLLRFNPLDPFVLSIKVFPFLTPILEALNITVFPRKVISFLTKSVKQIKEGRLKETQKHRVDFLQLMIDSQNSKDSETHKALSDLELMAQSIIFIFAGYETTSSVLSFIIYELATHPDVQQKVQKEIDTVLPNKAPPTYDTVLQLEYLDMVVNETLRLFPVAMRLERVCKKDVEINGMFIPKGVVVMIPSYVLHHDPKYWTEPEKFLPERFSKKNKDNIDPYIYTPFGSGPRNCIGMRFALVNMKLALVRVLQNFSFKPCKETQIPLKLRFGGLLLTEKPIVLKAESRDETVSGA

Take `Cc1ccc2ccc(Cl)cc2n1`: the Potency result in assay [1], in assay [2], in assay [3] and in assay [5] was “inactive” each time. Moreover, the activity (max response) in assay [4] is 15.8%.

As to `CN(C)CCOC(C)(c1ccccc1)c1ccccn1` (stereo not given), the Potency result in assay [1], in assay [2], in assay [3] and in assay [5] was “inactive” each time. The activity (max response) in assay [4] was 14.2%.

With `COc1ccc(/C(C)=C/C(=O)O)c(OC)c1`, the Potency result in assay [1], in assay [2], in assay [3] and in assay [5] was “inactive” in each case. The activity (max response) in assay [4] was 9.2%.

Turning to `CCn1cc(C(=O)O)c(=O)c2cc3c(cc21)OCO3`, the Potency result in assay [1], in assay [2], in assay [3] and in assay [5] was “inactive” each time. In addition, in assay [4], the activity (max response) is -2.41%.

Consider `CCOc1ccc(NC(=O)CC(C)O)cc1` (stereo not given), for which the Potency entry in assay [1], in assay [2], in assay [3] and in assay [5] was “inactive” in each case. In addition, in assay [4], the activity (max response) was -9.31%.

Consider `C[N+]1(C)CCC(=C(c2ccccc2)c2ccccc2)CC1`, for which the Potency result in assay [1], in assay [2], in assay [3] and in assay [5] was “inactive” throughout. Further, the activity (max response) in assay [4] was -4.49%.

As to `O=C(O)[C@H](O)c1ccccc1`, the Potency entry in assay [1], in assay [2], in assay [3] and in assay [5] was “inactive” each time. The activity (max response) in assay [4] was 6.97%.

Regarding `CC(=O)Nc1ccc(CC(=O)O)cc1`, the Potency result in assay [1], in assay [2], in assay [3] and in assay [5] was “inactive” in each case. Also, the activity (max response) in assay [4] is 4.33%.

Regarding `Nc1c[n+](N2CCOCC2)no1`, the Potency result in assay [1], in assay [2], in assay [3] and in assay [5] was “inactive” in each case. In assay [4], the activity (max response) is -4.73%.

On to `COc1ccc(C(=O)N2CCN(CC(=O)N3CCOCC3)CC2)cc1`, for which the Potency entry in assay [1], in assay [2], in assay [3] and in assay [5] was “inactive” throughout. For the same compound, the activity (max response) in assay [4] was 8.16%.

As for `O=C1O[C@H](CO)[C@@H](O)[C@H](O)[C@H]1O`, the Potency result in assay [1], in assay [2], in assay [3] and in assay [5] was “inactive” each time. The activity (max response) in assay [4] is 5.91%.

As to `CC(C)=CCC/C(C)=C/CC/C(C)=C/CCC(=O)OC/C=C(\C)CCC=C(C)C`, the Potency result in assay [1], in assay [2], in assay [3] and in assay [5] was “inactive” each time. Further, the activity (max response) in assay [4] was 14.2%.

As for `CN1Cc2cc(C(=O)N3CCC(C4CCNCC4)CC3)ccc2NC(CC(=O)O)C1=O` (stereo not given), the Potency result in assay [1], in assay [2], in assay [3] and in assay [5] was “inactive” in each case. Further, the activity (max response) in assay [4] was 10.5%.

Turning to `COc1ccc2c(c1)CCCC2=O`, the Potency entry in assay [1], in assay [2], in assay [3] and in assay [5] was “inactive” throughout. In addition, the activity (max response) in assay [4] is 14.4%.

For `CC1(C)CO[C@@H](CC(=O)O)CN1`, the Potency result in assay [1], in assay [2], in assay [3] and in assay [5] was “inactive” in each case. Further, the activity (max response) in assay [4] is 8.37%.

Turning to `Cc1sccc1Br`, the Potency entry in assay [1], in assay [2], in assay [3] and in assay [5] was “inactive” in each case. Also, the activity (max response) in assay [4] is -3.04%.

As for `COc1ccc(C2C(=O)c3ccccc3C2=O)cc1`, the Potency entry in assay [1], in assay [2], in assay [3] and in assay [5] was “inactive” each time. In addition, the activity (max response) in assay [4] was 8.16%.

`CCCCCCCCCCCCCCCCCC(=O)OCC(O)CO` (stereo not given): the Potency result in assay [1], in assay [2], in assay [3] and in assay [5] was “inactive” throughout. Also, in assay [4], the activity (max response) was 5.37%.

For the compound `CC1CCN(CCCC(=O)c2ccc(F)cc2)CC1`, the Potency result in assay [1], in assay [2], in assay [3] and in assay [5] was “inactive” in each case. For the same compound, in assay [4], the activity (max response) was -0.695%.

For `CNC(=O)c1c(I)c(NC(C)=O)c(I)c(C(=O)O)c1I`, the Potency result in assay [1], in assay [2], in assay [3] and in assay [5] was “inactive” throughout. Further, in assay [4], the activity (max response) is 10%.

`CCN1CCCC1=O`: the Potency entry in assay [1], in assay [2], in assay [3] and in assay [5] was “inactive” in each case. The activity (max response) in assay [4] is 9.62%.

Turning to `O=C(OOC(=O)c1ccccc1)c1ccccc1`, the Potency result in assay [1], in assay [2], in assay [3] and in assay [5] was “inactive” in each case. Also, the activity (max response) in assay [4] was 0.27%.

`O=C(/C=C/c1ccccc1)OCc1ccccc1`: the Potency result in assay [1], in assay [2], in assay [3] and in assay [5] was “inactive” throughout. Further, the activity (max response) in assay [4] was 5.62%.

`OCc1ccccn1`: the Potency result in assay [1], in assay [2], in assay [3] and in assay [5] was “inactive” throughout. Also, the activity (max response) in assay [4] is -4.99%.

Regarding `CN1CCN(C(c2ccccc2)c2ccccc2)CC1`, the Potency result in assay [1], in assay [2], in assay [3] and in assay [5] was “inactive” each time. For the same compound, the activity (max response) in assay [4] is -4.21%.

With `O=C(COCC(=O)N1CCN(C(c2ccccc2)c2ccccc2)CC1)Nc1ccc(Cl)cc1C(=O)O`, the Potency entry in assay [1], in assay [2], in assay [3] and in assay [5] was “inactive” in each case. Also, the activity (max response) in assay [4] is -10.1%.

Take `CCCN1CCN(c2ccc(C(=O)NC3(C(=O)NCC#N)CCCCC3)cc2)CC1`: the Potency entry in assay [1], in assay [2], in assay [3] and in assay [5] was “inactive” in each case. The activity (max response) in assay [4] is -11.1%.

`Cc1scc2c1N(C(=O)CN1CCN(C)CC1)c1ccccc1NC2=O`: the Potency entry in assay [1], in assay [2], in assay [3] and in assay [5] was “inactive” in each case. Moreover, in assay [4], the activity (max response) was 2.88%.

For `CC(C)CCCC(C)CCCC(C)CCCCC(C)CCCC(C)CCCC(C)C` (stereo not given), the Potency result in assay [1], in assay [2], in assay [3] and in assay [5] was “inactive” throughout. Moreover, the activity (max response) in assay [4] is 6.76%.

Consider `CCOC(=O)C(O)c1ccccc1` (stereo not given), for which the Potency result in assay [1], in assay [2], in assay [3] and in assay [5] was “inactive” in each case. Further, in assay [4], the activity (max response) was 4.7%.

Take `CCN(CC)C(=O)c1cccc(C)c1`: the Potency entry in assay [1], in assay [2], in assay [3] and in assay [5] was “inactive” in each case. The activity (max response) in assay [4] is 6.94%.

On to `Cc1ccc(-c2ccc3ncc4c(c3n2)n(C2CCN(C(=O)[C@H](C)O)CC2)c(=O)n4C)cn1`, for which, in assay [1], the Potency entry was “inactive”. Also, the Potency in assay [2] was 65.1 nM (active); in assay [3] it was 58 nM (active); in assay [4] it was 794 nM (active); in assay [5], 141 nM (active).
